# Bioassay records deposited in PubChem BioAssay by National Center for Advancing Translational Sciences (NCATS).
# Hits are enriched below; roughly 19% of the tested compounds scored in any of these assays.
# Shiga inhibitor: Shiga toxin inhibition. inhibition, % at 38.7 µM. Vero cells, Shiga toxin protein synthesis inhibition reporter. 290,000 tested, 9.2% active. AID 2315; in the data active = inhibition mostly above about 28%, no sharp cut-off; inactive = mostly below about 43%
# Pf growth 48h: inhibits P. falciparum growth in the first generation, 48 h. P. falciparum luciferase growth in erythrocytes, 48 h. Potency, µM (top dose mostly 28.7 µM), most hits filed as inhibitors. 310,000 tested, 5.9% active
#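 Compounds are pin-transferred into medium, infected erythrocytes (2% hematocrit, 0.1% parasitemia final) are added, and plates sit one parasite generation at 37 C in 5% CO2. Detection reagent is then added and luminescence measured.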
# Marburg entry inh: inhibitors of Marburg virus binding or cell entry; AID 540276; Marburg virus pseudotyped entry inhibition, cell reporter; Potency, µM (titrated, usually from 37.8 µM), actives largely listed as inhibitors; 300,000 tested, 1.8% active; calls by dose curve; tested in HEK293 cells
# CHX counter: affects cycloheximide protein synthesis inhibition readout, counter-screen; cell reporter, cycloheximide protein synthesis inhibition counterscreen; max response, %; 300,000 tested, 12% active; in the data active = max response mostly above about 13%, no sharp cut-off; inactive = mostly below about 14%; note: read at 38.3 µM for the half of the compounds with a filed dose
# LASV entry inh: blocks Lassa virus binding to or entry into cells | AID 540256 | Potency, µM (top dose mostly 37.9 µM), hits mostly inhibitors | Lassa virus pseudotype entry inhibition, cell reporter | 300,000 tested, 1.2% active; calls by dose curve; tested in HEK293 cells; note: nearly all actives have a fitted effect of over 50% in size
# Pf growth 96h: P. falciparum growth inhibition at 96 hour, primary screen for plastid delayed-death inhibitors. P. falciparum luciferase reporter growth, 96 h. Potency, µM (series often up to 28.7 µM), hits mostly inhibitors. 320,000 tested, 6.9% active
#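 Two-generation exposure (96 h) targets delayed-death phenotype. Reporter parasites carrying integrated firefly luciferase, in red cells at 2% hematocrit and 0.05% parasitemia final, kept at 37 C, 5% CO2; luminescence loss indicates inhibition.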
# A number is an active result; . = inactive; ? = inconclusive; / = no result shown; [ ] = another dose, or the depositor's remark. Unless noted, calls come from the whole dose curve; as a rule, active = well fitted inhibition curve with a large enough effect; inconclusive = small, poorly fitted or top-dose-only effect, or another doubt; inactive = no such curve, though single readings can be large or run the other way.
SMILES,Shiga inhibitor,Pf growth 48h,Marburg entry inh,CHX counter,LASV entry inh,Pf growth 96h
C[C@@]12C(=O)N(c3cccc(F)c3)C(=O)N1[C@H](c1ccc(Cl)cc1)[C@@H]1C(=O)N(C3CCCCC3)C(=O)[C@@H]12,/,12µM,/,/,/,.
Cc1ccc(C(NC(=O)C(C)C)c2cc([N+](=O)[O-])c3cccnc3c2O)cc1 (centres undefined),.,.,?,.,.,.
O=c1c2ccccc2nc(-c2ccccc2)n1-c1ccccc1O,.,?,.,.,?,?
COc1ccc(OC)c(C2C3=C(COC3=O)Nc3cc4c(cc32)OCO4)c1 (centres undefined),.,?,0.26µM,.,.,?
CC(=O)Cn1nnc2sc(-c3ccccc3)cc2c1=O,93,.,?,46,?,.
CCCc1ncc(C(O)(c2ccccc2)c2ccc(C)cc2)n1C (centres undefined),.,?,?,.,?,?
C=CCNCC(=O)Nc1sc2c(c1C(=O)Nc1ccc(OC)cc1OC)CCC2,.,12µM,/,.,/,.
Cc1nn(CC(=O)O)c(=O)c2ccccc12,.,.,.,.,.,/
CCC(Cc1ccccc1)NC(=O)CCn1cccc1 (centres undefined),.,.,.,.,.,5.9µM
CC1Nc2ncnc(N3CCc4ccccc4C3)c2N(Cc2ccc(Cl)cc2)C1=O (centres undefined),/,13µM,/,/,/,5.2µM
Cc1nn(CCCC(=O)NCc2ccc(Cl)cc2)c(C)c1[N+](=O)[O-],.,.,?,.,.,.
CSc1nc2ccc(S(=O)(=O)N(C)C)cc2s1,.,/,.,.,.,12µM
Cn1cccc1-c1nc2ccc(NC(=O)c3ccc([N+](=O)[O-])cc3)cc2[nH]1,.,/,.,.,.,?
O=C(Cn1cnc2ccccc2c1=O)N1CCN(c2ccccc2)CC1,.,.,.,.,.,.
C=CCNC(=O)c1nn2cccnc2c1Cl,.,.,.,.,.,/
C[C@@H](C(=O)Nc1ccc2ccccc2c1)[C@@H]1C[C@@]1(C)[C@@H](NC(=O)OCc1ccccc1)c1ccccc1,.,?,/,.,/,.
C=CCc1cccc(/C=N/NC(=O)CNc2cccc3ccccc23)c1O,.,.,.,.,?,.
CCN(CC(=O)NC1CCS(=O)(=O)C1)Cc1nc2c(Br)cc(Br)cc2c(=O)[nH]1 (centres undefined),.,.,.,.,.,.
CCOC(=O)[C@H]1[C@H]2COc3ccc(OC)cc3[C@@H]2N2C(=O)CN(C)C(=O)[C@@]12C,/,.,/,/,/,?
CCOC(=O)c1sc2ncn(/N=C/c3ccccn3)c(=O)c2c1C,.,.,.,.,/,6.6µM
O=C(NNC(=O)c1cccc2ccccc12)c1ccc2c(c1)OCO2,50.0,.,.,24.1,?,.
COc1cccc(/C=N/NC(=O)C(=O)N/N=C/c2cccc(OC)c2O)c1O,.,.,?,.,?,.
O=C(NCc1ccco1)c1ccccc1O,.,.,/,.,/,10µM
COc1ccc(NC(=O)N2CCCC(c3ccccc3)C2)cc1 (centres undefined),.,.,/,17,/,2.1µM
CCC(C)(C)n1nnnc1C(c1cc2ccc(OC)cc2[nH]c1=O)N1CCCCC1 (centres undefined),.,/,?,.,.,.
SMILES,Shiga inhibitor,Pf growth 48h,Marburg entry inh,CHX counter,LASV entry inh,Pf growth 96h
O=C(CSc1nnc(-c2ccccc2)n1-c1ccc(Cl)cc1)NC1CCS(=O)(=O)C1 (centres undefined),.,.,?,.,.,?
CC(C)CNC(=O)c1c(N)n(Cc2ccc3c(c2)OCO3)c2nc3ccccc3nc12,.,6.6µM,?,.,.,/
Oc1ccccc1-[n+]1c(-c2ccccc2)cc(-c2ccccc2)cc1-c1ccccc1,/,1.5µM,/,/,/,1.5µM
CC(=O)Oc1cccc(NC(=O)c2ccc3c(c2)C(=O)N(CC(C)C)C3=O)c1,128,.[0.00184 µM],/,28,/,.
COc1cccc(C2=NS(=O)(=O)N(C)C(C(=O)Nc3cccc(O)c3)=C2)c1,/,/,?,/,.,/
Cn1c(SCc2c(Cl)cccc2Cl)nnc1-c1ccc2nonc2c1,.,?,.,.,.,?
CC(C)CNC(=O)NC(=O)COC(=O)COc1ccc(Cl)cc1Cl,.,.,?,.,?,.
COC(=O)C1=C(c2ccc(F)cc2OCc2ccccc2)C[C@@H]2CC[C@H]1N2C(=O)N1CCC(C)CC1,/,7.38µM,/,/,/,?
COc1ccccc1N1CCN(C(=O)CCCn2nc(C)c([N+](=O)[O-])c2C)CC1,.,.,.,.,.,10.4µM
Cc1ccc(/C=N/NC(=O)CSc2nc3ccccc3[nH]2)o1,.,.,.,18,.,?
COCCOC(=O)C1=C(C)NC(C)=C(C(=O)OC/C=C/c2ccccc2)C1c1cccc([N+](=O)[O-])c1 (centres undefined),.,11µM,?,.,8.2µM,8.5µM
COc1ccc(-n2nnnc2SCC(=O)N(C)C2CCS(=O)(=O)C2)cc1 (centres undefined),/,/,.,/,.,/
COc1ccc(NC(=O)NCCCCc2ccccc2)cc1OC,.,.,?,.,?,.
COc1ccc(-c2[nH]ncc2/C=N\NC(=O)c2ccc(C(C)(C)C)cc2)cc1OC,76,.,?,21,.,?
CCn1cc(C(=O)Nc2ccc(NC(=O)c3ccco3)cc2)c(=O)c2ccc(C)nc21,.,.,?,.,.,6.6µM
COc1ccccc1NC(=O)c1sc(-c2ccc(Cl)cc2)cc1N,/,/,.,/,.,/
COc1ccc(N2C(=O)N3[C@H](c4ccc(Cl)cc4)[C@@H]4C(=O)N(C5CCCCC5)C(=O)[C@@H]4[C@]3(C)C2=O)cc1,.,?,/,.,/,2.3µM
CCOc1ccccc1CNC(=O)CCCn1ccc2cc(S(=O)(=O)N3CCCC3)ccc21,.,?,/,.,.,?
Cc1cc2ccccc2n1CCNC(=O)C1CCCCC1,.,.,/,.,/,.
CN(C)CCCN(C(=O)c1ccc(S(=O)(=O)N2CCc3ccccc32)cc1)c1nc2ccc(Cl)cc2s1,.,10µM,?,.,?,5.2µM
CN1CCN(C(=O)c2cc(Cl)ccc2Cl)CC1,.,.,.,.,.,?
COC(=O)C1=C(c2cccc(OCc3ccccc3)c2)C[C@@H]2CC[C@H]1N2C(=O)NCc1ccccc1OC,/,7.38µM,/,/,/,?
O=C(O)c1ccc(Nc2nc(-c3ccccc3)nc3ccccc23)cc1,.,?,/,20,/,.
COCc1cc(=O)n2[nH]c(-c3cccc(Br)c3)cc2n1,.,.,.,27.3,.,.
O=C(c1cc(COc2cccc3cnccc23)on1)N1CCC(c2ccccc2Cl)C1 (centres undefined),.,?,/,.,/,.
SMILES,Shiga inhibitor,Pf growth 48h,Marburg entry inh,CHX counter,LASV entry inh,Pf growth 96h
Cc1ccc2cc(C3CC(c4ccco4)=NN3S(=O)(=O)c3ccccc3)c(Cl)nc2c1 (centres undefined),.,.,2.59µM,.,16.4µM,.
COC(=O)C1C(=O)C=C(Nc2ccc(F)cc2)CC1c1ccc(OC)cc1 (centres undefined),.,.,?,24.9,.,.
O=C(/C=C\Nc1cccc(F)c1)c1ccc2c(c1)OCO2,.,.,?,28,?,.
Cn1c(O)c(N=NC(=O)c2ccccc2O)c2ccccc21,62,.,?,37,?,.
NS(=O)(=O)c1ccc(-c2cccc(/C=C3\SC(=O)NC3=O)c2)cc1,.,?,/,.,/,?
CCOc1ccc(C(=O)Nc2sc3c(c2C(=O)OC)CC(C)(C)NC3(C)C)cc1,.,.,/,.,/,.
O=C(NCCc1ccc(C(F)(F)F)cc1)C1CCC(=O)N(C2CC2)C1 (centres undefined),.,.,.,.,.,.
CCc1ccc(Nc2n[n+](-c3ccccc3)c(-c3c(Cl)cccc3Cl)s2)cc1,.,10µM,/,.,/,?
CCOc1cc(C(=O)Nc2cccc3ncccc23)cc(OCC)c1OCC,.,/,?,.,.,15µM
COCC(=O)N(c1c(C)cccc1C)C(C)C(=O)OC (centres undefined),/,.,/,/,/,.
Cc1ccc2nc(-c3ccc(N4C(=NC(=O)CCC(=O)O)SC5CS(=O)(=O)CC54)cc3)sc2c1 (centres undefined),124,.,?,37,?,.
COCCNc1oc(Cc2cccc3ccccc23)nc1C#N,.,?,/,.,/,?
